Bioassay records from PubChem.
AmpC inh detg: qHTS Inhibitors of AmpC Beta-Lactamase (assay with detergent) | P00811 | AmpC hydrolysis of nitrocefin, absorbance 480 nm, 0.01% Triton | 0.041% of 370,000 active | Potency, µM (series often up to 114 µM), for the others: at the top dose activity change, negative = inhibition, actives largely listed as inhibitors;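 further: 0% = no-compound wells and -100% = no-enzyme wells; nearly all actives have a fitted effect of over 25% in size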
Target sequence (P00811 whole entry, looked up): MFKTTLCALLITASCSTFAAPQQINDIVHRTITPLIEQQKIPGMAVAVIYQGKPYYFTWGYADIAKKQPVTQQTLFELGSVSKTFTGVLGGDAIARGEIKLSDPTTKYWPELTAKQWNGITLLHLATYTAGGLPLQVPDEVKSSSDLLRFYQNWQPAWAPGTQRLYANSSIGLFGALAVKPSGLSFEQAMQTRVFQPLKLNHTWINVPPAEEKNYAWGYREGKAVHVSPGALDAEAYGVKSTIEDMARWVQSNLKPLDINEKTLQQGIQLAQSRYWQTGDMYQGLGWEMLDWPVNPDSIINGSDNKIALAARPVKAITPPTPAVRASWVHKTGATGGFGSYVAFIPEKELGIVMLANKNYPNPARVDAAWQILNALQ
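AmpC (5.3 nM in the dispensed reagent) in 20 mM phosphate pH 7.0 with 0.01% (detergent screen) or 0.0001% Triton X-100 was preincubated with compounds for 15 min at room temperature. Nitrocefin was then added from an 800 uM solution, and hydrolysis was followed at 480 nm.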
AmpC inh no detg: qHTS Inhibitors of AmpC Beta-Lactamase (assay without detergent); AmpC nitrocefin hydrolysis, absorbance 480 nm, 0.0001% Triton; Potency, µM (top dose mostly 57.1 µM), for the others: top-dose activity change, negative = inhibition, most hits filed as inhibitors; 0.52% of 330,000 active; AID 485341, 2010;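 further: plate controls were no compound for no effect and no enzyme for full effect; nearly all actives have a fitted effect of over 20% in size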
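20 mM phosphate pH 7.0 + 0.01% (detergent screen) or 0.0001% Triton X-100; 5.3 nM AmpC reagent; cpd preinc 15 min RT; nitrocefin (800 uM stock) to start; A480 q20 s × 4 min; Activity was normalised to no-enzyme and no-compound control wells.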
SARS PLP yeast: qHTS of Yeast-based Assay for SARS-CoV PLP; Potency, µM (highest dose often 32.9 µM), for the others: at the top dose activity, positive = growth rescue, usual class: activators; S. cerevisiae expressing SARS-CoV PLpro, growth rescue; 0.19% of 330,000 active; calls by dose curve; further: 0% is about no effect; nearly all actives have a fitted effect of over 55% in size
Giardia FBPA inh: qHTS Assay for Inhibitors of Fructose-1,6-bisphosphate Aldolase from Giardia Lamblia. Potency, µM (top dose mostly 59.6 µM), without a hit: top-dose activity, negative = inhibition, actives largely listed as inhibitors. 0.71% of 290,000 active. AID 2451, 2010. purified Giardia FBPA; further: on the % scale 0 is the no-effect control and ±100 the full control effect; nearly all actives have a fitted effect of over 55% in size
Target sequence (A8B2U2 whole entry, looked up): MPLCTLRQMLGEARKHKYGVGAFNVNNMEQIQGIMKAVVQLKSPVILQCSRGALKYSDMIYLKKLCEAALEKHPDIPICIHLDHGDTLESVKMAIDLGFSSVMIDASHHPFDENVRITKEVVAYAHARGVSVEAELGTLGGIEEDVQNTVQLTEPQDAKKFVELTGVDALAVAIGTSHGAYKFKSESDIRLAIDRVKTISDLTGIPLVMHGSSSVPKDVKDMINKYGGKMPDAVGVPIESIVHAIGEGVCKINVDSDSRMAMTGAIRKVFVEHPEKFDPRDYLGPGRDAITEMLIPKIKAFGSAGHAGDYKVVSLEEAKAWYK
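Giardia FBPA (40 nM reagent) was preincubated 10 min at RT with compound (up to 57.5 uM final), then substrate plus GAPDH/TPI/NAD/arsenate coupling system with diaphorase/resazurin was added; resorufin fluorescence (525/598 nm) was read after 20 min.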
The depositor's hits bear a star; ? = inconclusive; nt = no result given; [ ] = dose if it differs, or a comment. Compounds with a hit are over-represented: about 1.1% of the library has one in this group of screens. Unless noted, the call rests on the fitted dose curve; in most records, active means well fitted curve in the direction sought with a large enough effect; inconclusive means small, poorly fitted or top-dose-only effect, or another doubt; inactive means no such curve, though single readings can be large; an effect the other way counts as inactive or inconclusive. Potency means the concentration at half of the fitted maximal effect.

SMILES	AmpC inh detg	AmpC inh no detg	SARS PLP yeast	Giardia FBPA inh
O=C1c2ccccc2C(=O)c2ccccc21	nt	nt	nt	3.6%
CC(NC(=O)Cn1ccc2cc(S(=O)(=O)N3CCCCCC3)ccc21)c1ccccc1 (configuration not stated)	22.1%	nt	nt	nt
Cc1cc(C)nc(NC(=O)c2cnc3sccn3c2=O)n1	?	39.8µM*	-6.4%	2.5%
C=CCC1C=CC(Oc2ccc(F)cc2C)C(CO)O1 (configuration not stated)	nt	nt	nt	1.7%[12.9 µM]
CCOC(=O)C1CCN(C(=O)Cn2ncc3c4ccccc4n(Cc4ccccc4)c3c2=O)CC1	12.2%	nt	nt	nt
O=C1C(Cl)=CC(=Nc2ccc(O)cc2)C=C1Cl	?	28.2µM*	-9.4%	?
O=C(c1cc(-c2ccco2)on1)N1CCN(c2ccccc2)CC1	-7.4%	3.16µM*	-16.3%	1.2%
CC(C)[C@H](NC(=O)OC(C)(C)C)c1nnc(S(=O)(=O)Cc2c(F)cccc2Cl)o1	2µM*	2.51µM*	-12.2%	2.7%
O=C(O)COCCN1CCN([C@@H](c2ccccc2)c2ccc(Cl)cc2)CC1	nt	nt	nt	-6.1%[21.7 µM]
CCC(C(=O)Nc1cc(Cl)c(OC)cc1OC)c1ccccc1 (configuration not stated)	-1.7%	-1.0%	-0.9%	-2.1%
CCOc1cc(/C=C2\C(=O)N(c3nc(-c4ccc(Br)cc4)cs3)N=C2c2ccccc2)ccc1O	-8.5%	15.8µM*	14.1%	4.6%
COC(=O)N1C2CC3(C)C=C(C)OC1(C)C3c1ccccc12 (configuration not stated)	nt	nt	nt	5.3%[12.9 µM]
Nc1nc(N2CCCCC2)nc(N(c2ccccc2)c2ccccc2)n1	?	0.631µM*	3.8%	-0.3%
Fc1ccc(/C=C2\CCCC3=C2NC(=S)NC3c2ccc(F)cc2)cc1 (configuration not stated)	-14.5%	14.1µM*	-10.3%	-5.2%
C[C@H](NC(=O)[C@H]1N2C(=O)c3ccccc3C2SC1(C)C)C(=O)N1CCN(C)CC1 (some centres not stated)	-1.5%	5.3%	14.2%	-5.1%
Cc1cccc(CC(=O)OCn2nnc3ccccc3c2=O)c1	-18.8%	10µM*	-13.2%	1.5%
COc1ccc(-c2nn(-c3ccccc3)cc2C(=O)Nc2cccc(C(=O)O)c2)cc1[N+](=O)[O-]	-2.8%	3.55µM*	28.4%	-2.1%
Fc1ccc(CSc2ncnc3nc[nH]c23)cc1	?	1.58µM*	-12.2%	?
CCOC(=O)N1CCC(Nc2c(NCCCOC)c(=O)c2=O)CC1	0.1%	0.251µM*	29.1%	-1.1%
CC1(C)CCC2=C(O1)c1ccccc1C(=O)C2=O	nt	nt	nt	1.58µM*
O=C1CSC(=Nc2ccc(O)cc2)N1	0.0%	4.3%	1.3%	3.4%
CC(C)CC(NC(=O)NC(CCC(=O)O)C(=O)O)C(=O)O (configuration not stated)	nt	nt	nt	0.6%
Cc1ccccc1CS(=O)(=O)c1nnc([C@H](CC(C)C)NC(=O)OC(C)(C)C)o1	14.1µM*	?	-29.4%	5.1%
COC(=O)CCC(=O)OC1(C)C(=O)C2=CN(CCCCO)C(c3ccc(OC)cc3)=CC2=C(Br)C1=O (configuration not stated)	-16.0%	168.3%	-4.6%	5.01µM*
COC(=O)CCC(=O)OC1(C)C(=O)C2=CN(Cc3ccc4c(c3)OCO4)C(c3ccc(OC)cc3)=CC2=C(Br)C1=O (configuration not stated)	nt	nt	nt	-19.5%[12.9 µM]
SMILES	AmpC inh detg	AmpC inh no detg	SARS PLP yeast	Giardia FBPA inh
CSc1cccc(NC(=S)N2CCC(N(C)C3CCCCC3C)CC2)c1 (configuration not stated)	3.7%	-19.1%	1.4%	5.8%
NC(N)=NS(=O)(=O)c1ccc(NC(=S)NC(=O)c2ccc(Br)cc2)cc1	?	-35.1%	-2.4%	-13.8%
Cc1ccc(-n2c(SCC(=O)Nc3ccc(Cl)cc3)nc(O)cc2=O)cc1	-5.2%	7.08µM*	0.6%	10.6%
COc1ccc(Cl)cc1NC(=O)C(C)OC(=O)c1ccc(NS(=O)(=O)c2ccc3[nH]c(=O)[nH]c3c2)cc1 (configuration not stated)	-8.7%	3.55µM*	5.8%	5.8%
Cc1ccc(NC(=O)c2c(C)cc(C)nc2SCC(=O)Nc2ccc(Br)cc2)cc1	2.5%	nt	nt	nt
CC1CCN(C(=O)CSc2nnc(Cc3cccn3C)n2-c2ccc(F)cc2)CC1	?	6.31µM*	-0.3%	2.7%
O=C1C=Cc2ccccc2C1=O	-0.3%	?	?	3.54µM*
CC[C@@H](C)[C@H](NC(=O)OC(C)(C)C)c1nnc(S(=O)(=O)Cc2cc(C)ccc2C)o1	11.2µM*	?	-23.5%	-7.6%
CSc1nsc(/C=C/Nc2ccc(Cl)cc2)c1C#N	-4.8%	17.8µM*	-4.5%	-21.2%
COc1ccc(-c2nnc(NC(=O)c3ccc(F)cc3)o2)cc1	?	22.4µM*	-16.4%	?
Cc1nnc(NC(=O)CSc2nnc(Cc3cccn3C)n2C)s1	5.4%	31.6µM*	9.7%	-8.2%
Cc1ccc(-c2nc3c(C)cccn3c2Nc2ccccc2C)s1	11.6%	nt	nt	nt
CC(C)(C)OC(=O)N[C@@H](Cc1ccccc1)c1nnc(S(=O)(=O)Cc2cccc(F)c2)o1	25.1µM*	-56.0%	-43.7%	-4.3%
Cc1ccc(C2CC(=O)C(C=NCCN3CCN(C(=S)Nc4ccc(F)cc4)CC3)=C(O)C2)cc1 (configuration not stated)	3.0%	157.5%	1.0%	-0.2%
COC(=O)CCC(=O)OC1(C)C(=O)C2=CN(C(CO)CO)C(c3ccc(OC)cc3)=CC2=C(Br)C1=O (configuration not stated)	-0.6%	62.7%	-2.5%	0.629µM*
COc1ccc(-c2nnc(NC(=O)c3ccc4c(c3)OCCO4)o2)cc1	0.4%	-28.4%	-0.9%	?
CC1=C(C(=O)NCCc2ccc(Cl)cc2)C2(CCCCC2)OC1=O	11.2%	nt	nt	nt
CCc1ccc(S(=O)(=O)c2nnn(-c3cccc(C)c3)c2N)cc1	17.2%	nt	nt	nt
COc1ccc(-n2c(Cc3cccn3C)nnc2SCC(=O)Nc2ccc(Cl)cc2)cc1	5.5%	1µM*	2.7%	-1.4%
COC(=O)CCC(=O)OC1(C)C(=O)C2=CN(CCN3CCOCC3)C(c3ccc(OC)cc3)=CC2=C(Br)C1=O (configuration not stated)	-2.2%	187.5%	-0.7%	0.561µM*
CCNc1ncc2nc(-c3ccccc3)c(=O)n(C)c2n1	nt	nt	nt	2.1%
CC(C)C[C@H](N)c1nnc(S(=O)(=O)Cc2cccc(F)c2)o1	3.55µM*	4.47µM*	-25.7%	-0.1%
O=C(NC(=S)Nc1ccc(CN2CCOCC2)cc1)c1cccc([N+](=O)[O-])c1	-12.8%	-1.4%	-24.0%	4.1%
CCCC[C@H]1CCCO[C@@](C(=O)NCCN2CCOCC2)(C(F)(F)F)C1	nt	nt	nt	10.0%
CN(C)S(=O)(=O)c1ccc(C(=O)OCn2nnc3ccccc3c2=O)cc1	1.5%	10µM*	-7.4%	-0.3%
CSc1nsc(/C=C/Nc2ccc(O)cc2C)c1C#N	?	-58.5%	-0.2%	17.7µM*
